A selection: hits, their analogues and other compounds. The true share with any hit is near 14%.
HCMV antiviral: blocks human cytomegalovirus replication. 4.5% of 410,000 active. HFF cells, HCMV-luciferase reporter, 72 h; active compounds read low. activity change, negative = inhibition, % at 57.5 µM; in the data active = activity change below about -60%; inconclusive = no clear call, values can overlap the other calls; inactive = above about -39%
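Two-dose cell screen: HFF monolayers treated with compounds and infected with luciferase-expressing HCMV at 1 PFU/cell, 72 h at 37C, then lysed for luciferase measurement.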
Pf growth 48h: P. falciparum growth inhibition at 48 hours (one generation); P. falciparum luciferase growth in erythrocytes, 48 h; Potency, µM (highest dose often 28.7 µM), for the others: at the highest dose activity change, negative = inhibition, usual class: inhibitors; 5.9% of 310,000 active; AID 504832; note: potency is the fitted concentration of half-maximal effect
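Parasite viability was followed by luminescence of a genomically integrated firefly luciferase. Cultures held 0.1% parasitemia at 2% hematocrit (final), incubated under 5% CO2 at 37 C.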
Pf growth 96h: inhibits malaria parasite growth, 96 h; AID 504834; P. falciparum luciferase reporter growth, 96 h; 6.9% of 320,000 active; Potency, µM (series often up to 28.7 µM), for the others: top-dose activity change, negative = inhibition, usual class: inhibitors; note: potency is the fitted concentration of half-maximal effect
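Readout is luminescence from an integrated firefly luciferase in P. falciparum. Red cells, 2% hematocrit and 0.05% parasitemia final, were cultured with compound through two parasite generations (96 hours) at 37 C, 5% CO2.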
Lassa entry inh: Lassa virus entry inhibition; Lassa virus pseudotype entry inhibition, cell reporter; Potency, µM (top dose mostly 37.9 µM), for the others: top-dose activity change, negative = inhibition, hits mostly inhibitors; 1.2% of 300,000 active; AID 540256; calls by dose curve; tested in HEK293 cells; note: potency is the fitted concentration of half-maximal effect; nearly all actives have a fitted effect of over 50% in size
MARV entry inh: inhibitors of Marburg virus binding or cell entry. 1.8% of 300,000 active. Marburg virus pseudotyped entry inhibition, cell reporter. Potency, µM (highest dose often 37.8 µM), inactives show at the highest dose activity change, negative = inhibition, most hits filed as inhibitors; calls by dose curve; tested in HEK293 cells; note: potency is the fitted concentration of half-maximal effect
HCV inh: blocks hepatitis C virus | AID 651820 | Huh7.5.1 HCVcc-Cre infection, luciferase reporter, 44 h | 3.4% of 340,000 active | Potency, µM (titrated, usually from 41.8 µM), without a hit: at the highest dose activity change, negative = inhibition, hits mostly inhibitors; note: potency is the fitted concentration of half-maximal effect
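1,000 cells/well; 4 h culture; + compound; + HCVcc-Cre (~0.5 moi); 44 h; luciferase substrate, RT 15 min; read 15 sec.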
Active calls of the source: *; i = inactive; ? = inconclusive; / = no result given; [ ] = remark or other dose. Unless noted, calls come from the whole dose curve; as a rule, active = well fitted inhibition curve with a large enough effect; inconclusive = small, poorly fitted or top-dose-only effect, or another doubt; inactive = no such curve, though single readings can be large or run the other way. % is set by controls: 0 for no effect and ±100 for the full control effect.

SMILES	HCMV antiviral	Pf growth 48h	Pf growth 96h	Lassa entry inh	MARV entry inh	HCV inh
Cc1nc(-c2ccc(S(=O)(=O)NCc3ccc(N(C)C)cc3)cc2)co1	-11.0	/	/	-7.1%[46.1 µM]	/	/
COc1cccc(/C=C/c2nc3ccccc3c(=O)n2-c2ccc(C)c(C)c2)c1OC	1.4	/	/	?	/	/
CCOC(=O)C1(CCc2ccccc2)CCN(Cc2ccc(C(=O)OC)cc2)CC1	-10.4	?	-8.4%	/	/	-16.5%
O=C(COc1ccc2ccccc2c1)Nc1ccc(S(=O)(=O)N2CCCCCC2)cc1	8.5	11.7µM*	?	-0.1%	-21.2%	-26.9%
O=c1[nH]c(SCc2c(F)cccc2Cl)nc2c1CCCC2	-8.9	/	/	-5.8%[46.1 µM]	9.2%[46.1 µM]	/
COc1ccc(Br)cc1C(=O)Nc1cccc(NC(=O)c2ccco2)c1	/	-17.4%	-26.6%	-26.6%	?	?
CCOC(=O)C1=C(C)N=c2s/c(=C\c3cccn3C)c(=O)n2C1c1cccc(OC)c1OC (stereo not given)	10.2	2.08µM*	?	-6.3%	?	11.2%
CC1CCN(c2c(NCc3ccc(C(=O)NCCc4ccc(Cl)cc4)cc3)c(=O)c2=O)CC1	?	?	8.28µM*	13.3%	-21.0%	-3.0%
Cc1ccc2c(CN3C(=O)NC4(CCCCC4)C3=O)cc(=O)oc2c1C	6.5	0.0%	0.131µM*	10.5%	6.9%	-16.3%
CCC1Nc2ncnc(N3CCN(c4ccccc4)CC3)c2N(Cc2ccc(Br)cc2)C1=O (stereo not given)	-15.1	11.7µM*	?	/	/	6.8%
Nc1cc(Cl)cc2c1-c1ccc(Cl)cc1C2	-25.9	/	/	-1.0%[46.1 µM]	-22.9%[46.1 µM]	?
Clc1ccccc1NN=Cc1ccccn1	68.2	/	/	/	/	/
Cc1c(C(=O)c2no[n+]([O-])c2C(=O)c2cnn(C)c2C)cnn1C	-107.0*	-10.9%	2.6%	2.3%	-2.5%	?
CCN(CC)CC(=O)Nc1sc(C)cc1C(=O)c1ccc(C)cc1	23.9	?	-23.7%	-8.8%	?	?
COc1ccc(/C=C2/SC(=O)NC2=O)cc1	2.9	73.0%	13.1µM*	/	/	6.7%
Cc1ccccc1NC(=O)c1ccc([N+](=O)[O-])o1	-13.3	10.4µM*	3.7µM*	-17.5%	?	?
Cc1cc(N/N=C/c2ccc(O)c(C)c2O)nc(-c2ccccc2O)n1	-102.7*	5.86µM*	?	?	?	?
C#CCOCCOCCOCCNc1nc(N2CCOCC2)nc(N2CCN(C(=O)[C@H](Cc3cc4ccccc4[nH]3)n3cc([C@@H](N)Cc4ccc(O)cc4)nn3)CC2)n1	17.9	?	1.85µM*	/	/	9.7%
COc1cccc(CNC(=O)C(C)n2ccc3cc(S(=O)(=O)N4CCCCCC4)ccc32)c1 (stereo not given)	?	7.38µM*	?	-1.6%[46.1 µM]	/	?
COc1cc(C2C3=C(CCCC3=O)Nc3ccc4ncccc4c32)ccc1O (stereo not given)	5.3	-11.9%	29.3%	-1.1%	1.9%[46.1 µM]	-12.1%
COc1ccccc1N1CCN(CCCCN2C(=O)C3CCCCN3C2=O)CC1 (stereo not given)	/	-6.3%	8.28µM*	14.8%	-3.2%	-6.3%
S=c1[nH]c2cnc(Cl)nc2[nH]1	-68.3*	/	/	7.9%[46.1 µM]	0.6%[46.1 µM]	17.3%
O=C(Nc1ccccc1C(F)(F)F)c1cc(-c2cccc(O)c2)on1	22.6	10.9%	10.4µM*	0.7%	25.1%	-1.4%
CCOC(=O)C1(CCOc2ccccc2)CCN(C(=O)c2ccc(-n3cccn3)cc2)CC1	?	?	10.4µM*	?	?	?
COc1cc2c3nnc(-c4ccc(F)cc4)c-3cn(Cc3ccc(C)cc3)c2cc1OC	-18.8	0.329µM*	0.37µM*	/	/	6.4%
SMILES	HCMV antiviral	Pf growth 48h	Pf growth 96h	Lassa entry inh	MARV entry inh	HCV inh
COc1ccccc1NC(=O)N1CC(=O)N2[C@H](C1)[C@@H](c1ccc(Br)cc1)[C@@H]2CO	7.0	/	/	/	/	/
CC(C)CC(=O)Nc1ccc(S(=O)(=O)Nc2cc3c(cc2N2CCOCC2)n(C)c(=O)c(=O)n3C)cc1	23.7	/	/	-1.2%[46.1 µM]	/	/
Cc1cc(C)n(-c2nc(NC(C)C)nc(NC(C)C)n2)n1	11.2	3.7µM*	5.4%	?	?	?
O=C(O)c1ccc(Br)c(S(=O)(=O)N2CCCC2)c1	32.9	-38.8%	13.1µM*	-40.3%[14.3 µM]	-9.5%	/
Cc1cccc(NC(=O)c2cn(-c3ccccc3)nc2-c2ccccc2)c1C	-27.2	/	/	2.7%[46.1 µM]	?	/
COc1ccc(N2CCN(C(=O)C(=O)c3c(C)n(C)c4ccccc34)CC2)cc1	38.0	-16.1%	-46.4%	-4.3%	6.8%[46.1 µM]	8.0%
CCCCn1c(N2CCC(Cc3ccccc3)CC2)nc2c1c(=O)[nH]c(=O)n2C	-28.2	9.28µM*	?	?	?	35.5µM*
NC(=O)C1CCN(S(=O)(=O)c2cc3c(cc2Cl)NC(=O)CO3)CC1	?	/	/	-0.1%[46.1 µM]	/	/
Cn1nc(C(F)(F)F)c(-c2ccc(Br)cc2)c1NC(=O)c1cccnc1	-13.5	?	?	/	/	-18.1%
O=C(c1ccc(Cl)c(S(=O)(=O)N2CCCCCC2)c1)N1CCCCC1	9.0	?	6.3%	/	/	-11.7%
CCOC(=O)Cn1c(-c2ccccc2)nc2ccccc2c1=O	-94.7*	?	-4.8%	28.1%	5.6%	4.5%
COc1ccccc1N=C1NC(=O)/C(=C/c2ccc(N(C)C)cc2)S1	-1.0	0.0928µM*	?	/	/	?
CCNc1nc(NCC)nc(-n2nc(C)cc2C)n1	?	4.15µM*	2.08µM*	-4.1%	8.1%	?
CC1C(=O)N(Cc2cn(Cc3ccco3)nn2)CCS(=O)(=O)N1Cc1ccc(-c2ccc(F)cc2Cl)cc1 (stereo not given)	-3.9	/	/	/	?	/
CCOC(=O)Cn1cnc2c(nnn2-c2ccc(C)cc2)c1=O	-73.5*	-5.9%	-7.3%	22.3%	-0.3%	5.7%
CCc1ccc(OCC(=O)N2c3ccccc3CCc3ccccc32)cc1	-3.4	9.28µM*	i	?	?	-9.7%
Cc1cccc(-n2nc3c(c2NC(=O)c2ccc4c(c2)OCO4)CS(=O)(=O)C3)c1C	-4.1	-23.2%	19.7%	/	/	-5.7%
COc1cccc(OC)c1C(=O)Nc1ccc(S(=O)(=O)N2CCCCC2)cc1	0.4	-17.3%	3.29µM*	9.7%	-18.4%[46.1 µM]	-18.4%
CC1(c2ccccc2)NC(=O)N(CC(=O)NCc2cccc(Cl)c2)C1=O (stereo not given)	-0.9	17.4%	15.1%	8.8%	?	?
Fc1cccc(CNCCc2c[nH]c3ccccc23)c1	-24.4	7.1%	?	/	/	8.8%
Cc1cccnc1NC(=O)c1ccc(S(=O)(=O)N2CCCCCC2)cc1	-14.9	?	?	0.2%	4.0%	0.1%
COc1ccc(/C(O)=C2\C(=O)C(=O)N(CCN3CCOCC3)[C@H]2c2ccccn2)cc1	/	/	/	/	2.0%[46.1 µM]	/
CCN(CCCNC(=O)CNC(=O)c1nn(-c2ccc(OC)cc2OC)c(=O)c2ccccc12)c1cccc(C)c1	-9.0	?	10.5%	?	-14.1%[46.1 µM]	1.6%
CCCCCCCCN1C(=O)[C@H](CC(=O)NCc2cccs2)C[C@@]2(C(=O)OC)CCCCC=C12	-6.2	/	/	/	/	/

Screening results: PubChem, National Center for Advancing Translational Sciences (NCATS)
